Structures are written as SMILES. Results filed as inconclusive are left out. Calls of active or inactive are those of the source. Calls follow the shape of the dose curve; as a rule, active = well fitted curve in the direction sought with a large enough effect; inconclusive = small, poorly fitted or top-dose-only effect, or another doubt; inactive = no such curve, though single readings can be large; an effect the other way counts as inactive or inconclusive.

The values that follow come from PubChem BioAssay (NCATS).

Assay [1] is described as follows: Quantitative High-Throughput drug screen in 47 multiple myeloma cell lines against the NCATS MIPE library collection: Delta47_JCRB cell viability assay (AID 1918925; also: nearly all actives have a fitted effect of over 45% in size; also: potency is read from the fitted curve at half-maximal effect). An outline of the steps: (§1)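 Primary qHTS used for cherry-picking: cells at 500/well, library compounds for 48 h (37C, 5% CO2), luminescent ATP assay.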
A short description of assay [2]: Quantitative High-Throughput drug screen in 47 multiple myeloma cell lines against the NCATS MIPE library collection: EJM_DSMZ cell viability assay (AID 1918926; also: nearly all actives have a fitted effect of over 30% in size; also: potency is read from the fitted curve at half-maximal effect). An outline of the steps: as §1
Assay [3] can be described thus: Quantitative High-Throughput drug screen in 47 multiple myeloma cell lines against the NCATS MIPE library collection: ARP1_JJKsccF8 cell viability assay (AID 1918928; also: nearly all actives have a fitted effect of over 40% in size; also: potency is read from the fitted curve at half-maximal effect). An outline of the steps: (§2)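 Myeloma cells, 500 per well, were exposed to MIPE 4.0 drugs by pin transfer for 48 h at 37 °C, 5% CO2. Viability was read as ATP luminescence with CellTiter-Glo, normalised to DMSO-only (100%) and medium-only (0%) wells.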

Assay [4] in a line: Quantitative High-Throughput drug screen in 47 multiple myeloma cell lines against the NCATS MIPE library collection: ARD_JJKsccE7 cell viability assay (AID 1918929; also: potency is read from the fitted curve at half-maximal effect). An outline of the steps: as §1
Assay [5] is described as follows: Quantitative High-Throughput drug screen in 47 multiple myeloma cell lines against the NCATS MIPE library collection: Karpas620_DSMZ cell viability assay (AID 1918959). Also: nearly all actives have a fitted effect of over 30% in size. Also: potency is read from the fitted curve at half-maximal effect. An outline of the steps: (§3)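 Viability readout: CellTiter-Glo luminescence following 5 min room-temperature incubation with reagent. Prior exposure: 48 h, 37C, humidified 5% CO2, 500 cells per well.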

A short description of assay [6]: Quantitative High-Throughput drug screen in 47 multiple myeloma cell lines against the NCATS MIPE library collection: KMM1_JCRB cell viability assay (AID 1918960). Also: nearly all actives have a fitted effect of over 30% in size. Also: potency is read from the fitted curve at half-maximal effect. An outline of the steps: as §2
A short description of assay [7]: Quantitative High-Throughput drug screen in 47 multiple myeloma cell lines against the NCATS MIPE library collection: Karpas417_ECACC cell viability assay (AID 1918961). Also: potency is read from the fitted curve at half-maximal effect. The following applies: Karpas417 myeloma viability, CellTiter-Glo ATP luminescence, 48 h; viability (% of DMSO): at 45.8 µM (top of the series). An outline of the steps:
(§4)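 Approved and investigational drugs from MIPE 4.0 were added by pin tool to 500 cells per well. After 48 hours at 37C, ATP-based CellTiter-Glo luminescence indicated remaining viability.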
Background: ATP-based viability assays read luminescence as a measure of living cells.

The nature of assay [8]: Quantitative High-Throughput drug screen in 47 multiple myeloma cell lines against the NCATS MIPE library collection: JIM3_ECACC cell viability assay (AID 1918963; also: nearly all actives have a fitted effect of over 35% in size; also: potency is read from the fitted curve at half-maximal effect). An outline of the steps:
as §3

A short description of assay [9]: Quantitative High-Throughput drug screen in 47 multiple myeloma cell lines against the NCATS MIPE library collection: INA6_PLB cell viability assay (AID 1918965; also: nearly all actives have a fitted effect of over 55% in size; also: potency is read from the fitted curve at half-maximal effect). An outline of the steps:
as §4

Assay [10] is described as follows: Quantitative High-Throughput drug screen in 47 multiple myeloma cell lines against the NCATS MIPE library collection: KMS27_JCRB cell viability assay (AID 1918970). Also: nearly all actives have a fitted effect of over 30% in size. Conditions: KMS27 myeloma cells, CellTiter-Glo ATP viability, 48 h; viability (% of DMSO): at 45.8 µM (top of the series). An outline of the steps:
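Viability inhibition screen, 48 h compound exposure, luminescent ATP read-out.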

Assay [11] in a line: Quantitative High-Throughput drug screen in 47 multiple myeloma cell lines against the NCATS MIPE library collection: AMO1_DSMZ cell viability assay (AID 1918927; also: nearly all actives have a fitted effect of over 30% in size; also: potency is read from the fitted curve at half-maximal effect). An outline of the steps:
as §1

Assay [12] in a line: Quantitative High-Throughput drug screen in 47 multiple myeloma cell lines against the NCATS MIPE library collection: JIM1_ECACC cell viability assay (AID 1918964; also: potency is read from the fitted curve at half-maximal effect). An outline of the steps: as §1
Assay [13] can be described thus: Quantitative High-Throughput drug screen in 47 multiple myeloma cell lines against the NCATS MIPE library collection: H1112_PLB cell viability assay (AID 1918967; also: nearly all actives have a fitted effect of over 30% in size; also: potency is read from the fitted curve at half-maximal effect). An outline of the steps:
as §1

A short description of assay [14]: Quantitative High-Throughput drug screen in 47 multiple myeloma cell lines against the NCATS MIPE library collection: JJN3_DSMZ cell viability assay (AID 1918966; also: nearly all actives have a fitted effect of over 50% in size; also: potency is read from the fitted curve at half-maximal effect). An outline of the steps:
as §1

A short description of assay [15]: Quantitative High-Throughput drug screen in 47 multiple myeloma cell lines against the NCATS MIPE library collection: Karpas25_ECACC cell viability assay (AID 1918968; also: nearly all actives have a fitted effect of over 35% in size; also: potency is read from the fitted curve at half-maximal effect). An outline of the steps: as §1
Assay [16] is described as follows: Quantitative High-Throughput drug screen in 47 multiple myeloma cell lines against the NCATS MIPE library collection: KMS12BM_JCRB cell viability assay (AID 1918971). Also: nearly all actives have a fitted effect of over 35% in size. Also: potency is read from the fitted curve at half-maximal effect. An outline of the steps:
as §3

Assay [17] can be described thus: Quantitative High-Throughput drug screen in 47 multiple myeloma cell lines against the NCATS MIPE library collection: KHM11_PLB cell viability assay (AID 1918962). Also: nearly all actives have a fitted effect of over 35% in size. Also: potency is read from the fitted curve at half-maximal effect. An outline of the steps:
as §3

As to `CC1(C)[C@H]2CC[C@]3(C)[C@@H](C(=O)C=C4[C@@H]5C[C@@](C)(C(=O)O)CC[C@]5(C)CC[C@]43C)[C@@]2(C)CC[C@@H]1O`, the Potency result in [1], in [2], in [3], in assay [4], in assay [5] and in assay [6] was “inactive” in each case. Further, the Potency entry in assay [7], in assay [8], in assay [9] and in [10] was “inactive” each time.
As for `CO[C@H]1/C=C\O[C@@]2(C)Oc3c(C)c(O)c4c(O)c(c5c(nc6cc(C)ccn65)c4c3C2=O)NC(=O)C(C)=CC=C[C@H](C)[C@H](O)[C@@H](C)[C@@H](O)[C@@H](C)[C@H](OC(C)=O)[C@H]1C`, the Potency in assay [1] was 11.8 µM (active); in assay [11], 16.6 µM (active); in [4], 18.7 µM (active); in [5], 18.7 µM (active); in assay [6], 18.7 µM (active); in assay [12], 18.7 µM (active). The Potency result in assay [8] and in assay [13] was “inactive” throughout.
Take `CN(C(Cc1ccc(OS(=O)(=O)c2cccc3cnccc23)cc1)C(=O)N1CCN(c2ccccc2)CC1)S(=O)(=O)c1cccc2cnccc12` (stereo unspecified): the Potency in assay [1] was 5.26 µM (active); in assay [11], 8.33 µM (active); in [4], 5.9 µM (active); in assay [5] it was 5.9 µM (active); in [7], 4.18 µM (active); in [8], 6.62 µM (active). The Potency in assay [12] was 1.87 µM (active); in assay [9] it was 3.72 µM (active); in assay [14], 5.9 µM (active); in assay [13], 8.33 µM (active); in assay [15], 11.8 µM (active); in assay [16], 10.5 µM (active).
Consider `COc1ccc(CCN(C)CCCOc2ccc(S(=O)(=O)c3[nH]c4ccccc4c3C(C)C)cc2)cc1OC`, for which the Potency is 20.9 µM (active) in [1], 18.7 µM (active) in [8], 16.6 µM (active) in [9] and 23.5 µM (active) in assay [16]. The Potency entry in [11], in assay [3], in assay [4], in assay [5], in assay [6] and in assay [10] was “inactive” in each case.
As to `CN1[C@H]2CC[C@H]1CC(OC(=O)c1c[nH]c3ccccc13)C2` (stereo partly specified), the Potency in assay [1] was 4.18 µM (active). The Potency entry in [2], in [5], in [6], in assay [8], in assay [12] and in assay [9] was “inactive” in each case. The Potency entry in assay [10] and in assay [16] was “inactive” in each case.
For the compound `CC[C@H](C)C(=O)O[C@H]1C[C@H](O)C=C2C=C[C@H](C)[C@H](CC[C@@H](O)C[C@@H](O)CC(=O)O)[C@H]21`, the Potency entry in assay [1], in assay [2], in [3], in assay [4], in assay [5] and in assay [6] was “inactive” throughout. For the same compound, the Potency entry in assay [17], in [12], in assay [9], in assay [14], in assay [13] and in assay [15] was “inactive” in each case. For the same compound, in [16], the Potency result was “inactive”.
Turning to `COc1c(C)cnc(Cn2cnc3c(Cl)nc(N)nc32)c1C`, the Potency is 0.264 µM (active) in assay [1]; 0.0833 µM (active) in assay [11]; 0.118 µM (active) in assay [3]; 0.209 µM (active) in assay [5]; 0.059 µM (active) in assay [6]; 0.0235 µM (active) in assay [7]. Further, the Potency is 0.105 µM (active) in assay [17]; 0.148 µM (active) in [8]; 0.148 µM (active) in [9]; 0.166 µM (active) in [14]; 0.209 µM (active) in assay [15]; 0.187 µM (active) in assay [16].
For `C=C[C@@H]1CN2CCC1C[C@@H]2C(O)c1ccnc2ccc(OC)cc12` (stereo partly specified), the Potency result in assay [1], in assay [11], in assay [5], in [6], in assay [17] and in assay [8] was “inactive” each time. The Potency result in assay [12], in assay [13] and in assay [10] was “inactive” throughout. In addition, the Potency in assay [3] was 1.87 µM (active); in assay [14], 16.6 µM (active); in [15], 1.66 µM (active).
Regarding `OC(c1cc(C(F)(F)F)nc2c(C(F)(F)F)cccc12)C1CCCCN1` (stereo unspecified), the Potency in assay [1] was 26.4 µM (active); in assay [2], 18.7 µM (active); in [11], 18.7 µM (active); in assay [8], 18.7 µM (active); in assay [12] it was 16.6 µM (active); in assay [9] it was 23.5 µM (active). In addition, the Potency in assay [13] is 20.9 µM (active); in [15] it was 16.6 µM (active); in assay [16] it was 26.4 µM (active).
With `CCC(=C(c1ccc(O)cc1)c1ccc(OCCNC)cc1)c1ccccc1`, the Potency in assay [1] is 5.9 µM (active); in assay [2], 23.5 µM (active); in assay [11], 20.9 µM (active); in assay [5], 26.4 µM (active); in [8], 20.9 µM (active); in [9], 2.64 µM (active). In addition, the Potency is 18.7 µM (active) in [14], 23.5 µM (active) in assay [13], 18.7 µM (active) in [15] and 29.6 µM (active) in [16].
`CC(=O)OCC(=O)[C@@]1(O)CC[C@H]2[C@@H]3CCC4=CC(=O)C=C[C@]4(C)[C@@H]3[C@@H](O)C[C@@]21C`: the Potency result in [1], in assay [2], in [7], in [12] and in [13] was “inactive” each time. For the same compound, the Potency in assay [9] was 7.43 µM (active); in [15], 0.526 µM (active); in [16], 0.187 µM (active).
For `COc1cc(Cl)cn2c(-c3cccc(NC4CNC4)n3)cnc12`, the Potency in assay [1] is 20.9 µM (active); in [11] it was 5.26 µM (active); in assay [4], 16.6 µM (active); in assay [6], 16.6 µM (active); in [17], 18.7 µM (active); in [12], 4.18 µM (active). The figures for the Potency in assay [9] and in [16] were 16.6 µM (active) and 20.9 µM (active), respectively. Besides, the Potency result in assay [3] was “inactive”.
On to `CC[C@H]1OC(=O)[C@H](C)[C@@H](O[C@H]2C[C@@](C)(OC)[C@@H](O)[C@H](C)O2)[C@H](C)[C@@H](O[C@@H]2O[C@H](C)C[C@H](N(C)C)[C@H]2O)[C@](C)(O)C[C@H](C)C(=NOCOCCOC)[C@H](C)[C@@H](O)[C@]1(C)O`, for which the Potency entry in assay [1], in [2], in assay [3], in [5], in [6] and in [17] was “inactive” throughout. The Potency entry in assay [8], in assay [12], in [13], in assay [15] and in [10] was “inactive” each time. Also, the Potency in assay [14] is 13.2 µM (active).
Regarding `O=S(=O)(NCCNCC=Cc1ccc(Br)cc1)c1cccc2cnccc12`, the Potency was 14.8 µM (active) in assay [1]; 16.6 µM (active) in assay [11]; 16.6 µM (active) in assay [3]; 10.5 µM (active) in assay [4]; 20.9 µM (active) in assay [5]; 14.8 µM (active) in [6]. Besides, the Potency in [17] is 9.35 µM (active); in [12], 4.18 µM (active); in [9] it was 7.43 µM (active); in assay [14], 16.6 µM (active); in [13], 14.8 µM (active); in assay [16] it was 16.6 µM (active).
